# According to PubChem BioAssay:
# Results filed as inconclusive are left out. Active and inactive are the calls of the source. Cut-off read from the data, not from the text of the source, unless noted: active = inhibition above about 80%; inactive = the rest.
# Legend:
# [1] = target: ATP-dependent translocase ABCB1 (Homo sapiens) (UniProt P08183); experiment: MDR1 (ABCB1) efflux transporter inhibition, cell-based (AID 377; in the data active = fluorescence slope change above about 50%); conditions: MDR1-expressing cells, fluorescent substrate accumulation slope; stronger effect = higher value; concentration not given here
# Sequence of ATP-dependent translocase ABCB1 (Homo sapiens) (P08183 whole entry, looked up): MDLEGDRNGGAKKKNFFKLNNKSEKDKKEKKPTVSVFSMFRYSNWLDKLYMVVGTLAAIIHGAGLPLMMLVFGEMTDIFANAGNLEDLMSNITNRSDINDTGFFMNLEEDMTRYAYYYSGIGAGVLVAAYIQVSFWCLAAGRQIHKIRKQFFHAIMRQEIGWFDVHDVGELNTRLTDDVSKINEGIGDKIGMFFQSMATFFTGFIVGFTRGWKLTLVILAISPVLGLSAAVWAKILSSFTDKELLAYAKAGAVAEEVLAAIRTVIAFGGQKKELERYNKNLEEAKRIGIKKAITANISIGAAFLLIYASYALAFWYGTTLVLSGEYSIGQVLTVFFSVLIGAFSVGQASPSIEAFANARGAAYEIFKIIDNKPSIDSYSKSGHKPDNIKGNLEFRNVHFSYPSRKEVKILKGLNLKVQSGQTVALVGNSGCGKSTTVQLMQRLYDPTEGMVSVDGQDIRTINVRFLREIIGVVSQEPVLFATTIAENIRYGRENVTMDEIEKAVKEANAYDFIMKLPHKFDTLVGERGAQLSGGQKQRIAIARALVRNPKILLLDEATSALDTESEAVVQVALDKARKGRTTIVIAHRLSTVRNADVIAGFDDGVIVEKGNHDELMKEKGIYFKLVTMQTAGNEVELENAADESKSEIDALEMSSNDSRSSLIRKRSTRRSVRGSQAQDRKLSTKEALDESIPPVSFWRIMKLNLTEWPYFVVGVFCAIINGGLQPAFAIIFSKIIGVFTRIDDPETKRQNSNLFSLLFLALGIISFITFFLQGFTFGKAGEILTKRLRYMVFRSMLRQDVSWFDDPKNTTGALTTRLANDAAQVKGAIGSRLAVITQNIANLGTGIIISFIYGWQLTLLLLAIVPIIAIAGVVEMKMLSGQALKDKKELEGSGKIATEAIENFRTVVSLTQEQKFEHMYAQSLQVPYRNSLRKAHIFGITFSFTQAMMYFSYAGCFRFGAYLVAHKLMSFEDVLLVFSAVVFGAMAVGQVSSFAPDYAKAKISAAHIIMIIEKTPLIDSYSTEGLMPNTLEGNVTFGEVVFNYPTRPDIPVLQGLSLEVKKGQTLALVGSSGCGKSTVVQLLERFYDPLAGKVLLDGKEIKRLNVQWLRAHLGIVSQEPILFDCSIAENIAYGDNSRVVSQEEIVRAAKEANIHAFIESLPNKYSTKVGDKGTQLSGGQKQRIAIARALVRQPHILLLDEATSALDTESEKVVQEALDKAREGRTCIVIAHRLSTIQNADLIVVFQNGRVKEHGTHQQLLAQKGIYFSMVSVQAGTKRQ
# [2] = hESC survival regulators, cell-based (AID 493140; call rule not given here;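 note: cells exposed to compounds for four days before counting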); conditions: human embryonic stem cell survival screen; stronger effect = higher value
# [3] = UWB1.289 ovarian carcinoma cell growth inhibition, synergistic combos for chromothripsis tumors, BGB or cisplatin combos (AID 1671456); conditions: UWB1.289 ovarian carcinoma cells, stronger effect = higher value;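 note: cells exposed to compound for four days; 0% = vehicle DMSO and 100% = killing by high DMSO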
# [4] = LFS_MB_2R medulloblastoma cell growth inhibition, synergistic combos for chromothripsis tumors, cisplatin combos (AID 1671457); conditions: LFS_MB_2R medulloblastoma cells, stronger effect = higher value;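 note: cells exposed to compound for four days before readout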
# [5] = UWB1.289_BRCA1 ovarian cancer growth, cell-based, BGB or cisplatin combinations (AID 1671459); conditions: UWB1.289 BRCA1 ovarian carcinoma, drug combinations, stronger effect = higher value
# [6] = human astrocyte viability loss, single and combined drugs, cytotoxicity control for chromothriptic childhood tumor combination screen, cell-based, BGB or cisplatin IC20 combos (AID 1671460); conditions: Human astrocytes, drug combinations, stronger effect = higher value;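 note: cells exposed to compounds for 96 hours before viability readout; 0% = vehicle and 100% = killing control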
smiles,measurement,setting,value
C[C@H]1NC(=O)NC1=O,fluorescence slope change,[1],1.4% (inactive)
same,survival,[2],3.67 (inactive)
CC1(C)S[C@@H]2[C@H](NC(=O)[C@H](C(=O)O)c3ccsc3)C(=O)N2[C@H]1C(=O)O,survival,[2],15.8 (inactive)
C=CC1=C(C)C2=CC3=NC(=C(CC(=O)O)C4=NC(=C(C)C4=C(O)O)C=c4[nH]c(c(C)c4CC)=CC1=N2)C(CCC(=O)O)C3C (stereo not given),inhibition,[3]; at 0.5 µM,-0.22% (inactive)
same,inhibition,"[3]; measured here: inhibition with BGB combination, at 0.05 µM",-17.7%
same,inhibition,"[3]; measured here: inhibition with cisplatin combination, at 0.05 µM",-4.64%
same,inhibition,[4]; at 0.5 µM,-20% (inactive)
same,inhibition,"[4]; measured here: combination with cisplatin, at 0.5 µM",-3.5%
same,inhibition,"[4]; measured here: combination with cisplatin, at 5 µM",-14.7%
same,inhibition,"[5]; BGB combination, concentration series, at 5 µM",12.6%
same,inhibition,[5]; at 0.5 µM,-3.06% (inactive)
same,inhibition,"[5]; cisplatin combination, concentration series, at 5 µM",10.4%
same,inhibition,[6]; at 0.5 µM,-8.5% (inactive)
same,inhibition,"[6]; measured here: combo with BGB IC20, at 0.5 µM",-9.9%
same,inhibition,"[6]; measured here: combo with cisplatin IC20, at 0.5 µM",-17.9%
